# Test results reported in the supplement of paper PMC6555819.
# Legend:
# Assay in all cases: PBM binding z-score (relative to random genomic background probes); higher = stronger binding; sequences stand for … in GC…GCGATTGACAGCGTAGAATGAAGG
# [1] = test system: FXR:RXRa (NR concentration 270 nM, RXRa partner concentration 90 nM)
# Summary of the method: (§1)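 On custom Agilent 4×180K arrays, double-stranded probes with 34-nt variable regions carried direct-repeat seeds, single-nucleotide variants, half-site ablations or random human genomic background. Ligand-free nuclear receptor dimers were applied for 1 h, and binding was read with antibodies against each partner (one per run). Binding z-scores come from regression-normalized fluorescence, with the random background probes as reference.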
# [2] = test system: LXRa:RXRa (NR concentration 270 nM, RXRa partner concentration 90 nM)
# Summary of the method: as §1
# [3] = test system: LXRa homodimer (NR concentration 270 nM)
# Summary of the method: as §1
# [4] = test system: LXRb:RXRa (NR concentration 270 nM, RXRa partner concentration 90 nM)
# Summary of the method: as §1
# [5] = test system: LXRb homodimer (NR concentration 270 nM)
# Summary of the method: as §1
# [6] = test system: PPARa:RXRa (NR concentration 270 nM, RXRa partner concentration 90 nM)
# Summary of the method: as §1
# [7] = test system: PPARg:RXRa (NR concentration 180 nM, RXRa partner concentration 90 nM)
# Summary of the method: as §1
# [8] = test system: PPARg:RXRa 270nM:90nM, anti-RXR (NR concentration 270 nM, RXRa partner concentration 90 nM)
# Summary of the method: as §1
# [9] = test system: PPARg:RXRa 30nM:10nM, anti-RXR (NR concentration 30 nM, RXRa partner concentration 10 nM)
# Summary of the method: as §1
# [10] = test system: PPARg:RXRa 90nM:30nM, anti-RXR (NR concentration 90 nM, RXRa partner concentration 30 nM)
# Summary of the method: as §1
# [11] = test system: PPARg:RXRa DBDmut IVT, anti-RXR (DBD mutation: RXRa K156A/R161A, NR concentration 270 nM, RXRa partner concentration 90 nM)
# Summary of the method: as §1
# [12] = test system: PPARg:RXRa IVT, anti-PPARg (NR concentration 270 nM, RXRa partner concentration 90 nM)
# Summary of the method: as §1
# [13] = test system: PPARg DBDmut:RXRa IVT, anti-PPARg (DBD mutation: PPARg1 K132A/R137A, NR concentration 270 nM, RXRa partner concentration 90 nM)
# Summary of the method: as §1
# [14] = test system: PPARg DBDmut IVT, anti-PPARg (DBD mutation: PPARg1 K132A/R137A, NR concentration 270 nM)
# Summary of the method: as §1
# [15] = test system: PPARg homodimer (NR concentration 180 nM)
# Summary of the method: as §1
# [16] = test system: PXR:RXRa (NR concentration 270 nM, RXRa partner concentration 90 nM)
# Summary of the method: as §1
# [17] = test system: PXR homodimer (NR concentration 270 nM)
# Summary of the method: as §1
# [18] = test system: RARa:RXR (NR concentration 270 nM, RXRa partner concentration 90 nM)
# Summary of the method: as §1
# [19] = test system: RARa homodimer (NR concentration 270 nM)
# Summary of the method: as §1
# [20] = test system: RARb:RXRa (NR concentration 270 nM, RXRa partner concentration 90 nM)
# Summary of the method: as §1
Sequence,PBM binding z-score [1],PBM binding z-score [2],PBM binding z-score [3],PBM binding z-score [4],PBM binding z-score [5],PBM binding z-score [6],PBM binding z-score [7],PBM binding z-score [8],PBM binding z-score [9],PBM binding z-score [10],PBM binding z-score [11],PBM binding z-score [12],PBM binding z-score [13],PBM binding z-score [14],PBM binding z-score [15],PBM binding z-score [16],PBM binding z-score [17],PBM binding z-score [18],PBM binding z-score [19],PBM binding z-score [20]
AGAACGAGGGCACGCTGAGTTGATAGTAGAGTAG,0.725,0.439,-0.765,0.35,-0.699,2.1,1.94,1.62,0.448,0.971,4.08,3.89,0.542,0.293,0.125,1.26,0.49,0.759,-0.324,2.57
AGTCAAAGTTCAGGACGAGGAAACGTAAAGCACG,3.83,3.6,0.784,1.92,0.307,3.21,5.02,5.02,2.33,4.27,-0.351,1.46,0.63,0.55,1.71,2.42,0.845,2.26,-0.0138,4.25
CGAACTATGTCATCCAGGACAGTGAATACATTGA,0.102,-0.0297,0.258,0.236,0.0323,1.01,1.11,1.06,0.663,0.773,3.74,2.94,1.29,1.1,0.502,0.317,-0.051,0.733,0.52,0.805
ACTCGGAGGAAAAAGGTCAGAGCTACGCCAGTGA,2.49,3,0.501,2.45,-0.26,3.73,2.6,3.2,1.2,2.74,-0.318,1.1,0.319,-0.672,1.74,2.65,0.00836,3.29,1.23,3.88
TCTAGGTGGTCAAAGGTCACACACTCGAAATGCG,6.45,5.79,3.73,5.64,1.02,6.57,10.3,8.72,8.95,10.2,3.06,5.9,1.01,1.59,4.5,6.19,1.82,7.34,2.69,5.22
TCTTGTAAATCAAGCAGGTTAAGAAAGCCTGAGT,0.618,0.47,-0.237,0.526,-0.289,0.845,-0.51,1.34,2.8,2.01,1.54,-0.000502,-0.116,0.31,-0.337,0.678,0.119,0.64,0.0275,0.495
CCGACTGGGGCAAGGTTACAATAACGCACAGCCA,0.137,0.576,-0.19,0.492,-1.15,1.94,3,2.86,1.2,2.36,3.2,3.29,-0.578,-1.14,0.441,0.333,-0.113,0.945,0.189,1.38
